PubChem BioAssay (EPA / NIEHS)
Several values for one entry are separate records, joined by “and”; a condition that tells them apart may be missing. Identical values can stand only once. Records with an inconclusive call do not appear. Some compounds were tested as several samples or in several runs, with calls that do not always agree. Activity calls are given as the source filed them. The calls were made as follows, unless noted: active = hit-call score of the fitted dose curve at least 0.9, where 1 is the maximum; inactive = score below 0.9.

Experiments:
[1] = read-out: solute carrier (SLC22A1), SLC22A1 (gene 6580); assay: LTEA_HepaRG_SLC22A1: Life Technologies and Expression Analysis (LTEA) Assay for solute carrier (SLC22A1) using HepaRG (AID 2283524); conditions: mRNA level, 48 h; actives raise or lower the signal
Outline: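 Differentiated human HepaRG cells in serum-free induction medium, exposed 48 h in duplicate to 8-point half-log series from 100 µM top in 0.5% DMSO. SLC22A1 mRNA by TaqMan qRT-PCR normalized to ACTB, GAPDH, POLR2A; bidirectional fit versus DMSO.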

[2] = read-out: Pyruvate Dehydrogenase Kinase 4 (PDK4), PDK4 (gene 5166); assay: LTEA_HepaRG_PDK4: Life Technologies and Expression Analysis (LTEA) Assay for Pyruvate Dehydrogenase Kinase 4 (PDK4) using HepaRG (AID 2283525); conditions: mRNA level, 48 h; actives raise or lower the signal
Outline: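 HepaRG cells plated 48 h, then switched to serum-free induction medium and exposed in duplicate for 48 h to 8 half-log concentrations from 100 uM in 0.5% DMSO. PDK4 mRNA measured by qRT-PCR, normalized to ACTB, GAPDH and POLR2A; bidirectional fit versus DMSO.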

[3] = read-out: Nuclear factor erythroid 2-related factor 2 (Homo sapiens) (UniProt Q16236); assay: LTEA_HepaRG_NFE2L2: Life Technologies and Expression Analysis (LTEA) Assay for Nuclear factor erythroid 2-related factor 2 (NFE2L2) Transcription Factor using HepaRG (AID 2283527); conditions: mRNA level, 48 h; actives raise or lower the signal
Outline: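 Differentiated human HepaRG cells, serum-free induction medium, exposed 48 h in duplicate to eight half-log concentrations up to 100 uM in 0.5% DMSO. NFE2L2 mRNA by Fluidigm TaqMan qRT-PCR, normalised to ACTB, GAPDH, POLR2A; bidirectional change versus DMSO.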

[4] = read-out: Signal transducer and activator of transcription 3 (Homo sapiens) (UniProt P40763); assay: LTEA_HepaRG_STAT3: Life Technologies and Expression Analysis (LTEA) Assay for Signal transducer and activator of transcription (STAT3) using HepaRG (AID 2283529); conditions: mRNA level, 48 h; actives raise or lower the signal
Outline: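 Differentiated HepaRG cells, serum-free induction medium, dosed 48 h in duplicate, 8 half-log concentrations from 100 uM in 0.5% DMSO. STAT3 mRNA by qRT-PCR, normalised to ACTB, GAPDH, POLR2A; bidirectional fit versus DMSO.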

[5] = read-out: solute carrier (SLCO1B1), SLCO1B1 (gene 10599); assay: LTEA_HepaRG_SLCO1B1: Life Technologies and Expression Analysis (LTEA) Assay for solute carrier (SLCO1B1) using HepaRG (AID 2283530); conditions: mRNA level, 48 h; actives raise or lower the signal
Outline: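 HepaRG, serum-free induction medium, 48 h dosing, 8-pt half-log from 100 uM, 0.5% DMSO vehicle, duplicates. Readout: SLCO1B1 mRNA, qRT-PCR, ACTB/GAPDH/POLR2A normalization; up or down fit vs DMSO.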

[6] = read-out: sulfotransferase 2A1 (SULT2A1), SULT2A1 (gene 6822); assay: LTEA_HepaRG_SULT2A1: Life Technologies and Expression Analysis (LTEA) Assay for sulfotransferase 2A1 (SULT2A1) using HepaRG (AID 2283531); conditions: mRNA level, 48 h; actives raise or lower the signal
Outline: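 Transcript levels of SULT2A1, quantified by qRT-PCR and normalized to three housekeeping genes, serve as the readout. Human HepaRG cultures receive test chemicals for 48 h at up to 100 uM in half-log steps, with 0.5% DMSO vehicle.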

[7] = read-out: Transforming Growth Factor (TGFA), TGFA (gene 7039); assay: LTEA_HepaRG_TGFA: Life Technologies and Expression Analysis (LTEA) Assay for Transforming Growth Factor (TGFA) using HepaRG (AID 2283532); conditions: mRNA level, 48 h; actives raise or lower the signal
Outline: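 Differentiated HepaRG cells exposed 48 hours in serum-free induction medium, 0.5% DMSO vehicle, 8-point half-log series from 100 uM, in duplicate. TGFA mRNA by TaqMan qRT-PCR, normalised to ACTB, GAPDH, POLR2A; bidirectional fit versus DMSO.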

[8] = read-out: Transforming Growth Factor (TGFB1), TGFB1 (gene 7040); assay: LTEA_HepaRG_TGFB1: Life Technologies and Expression Analysis (LTEA) Assay for Transforming Growth Factor (TGFB1) Transporter using HepaRG (AID 2283533); conditions: mRNA level, 48 h; actives raise or lower the signal
Outline: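 HepaRG, 48 h post-plating, switched to serum-free induction medium; chemicals 100 uM top, half-log, 8 pts, 0.5% DMSO, dup; 48 h exposure; RNA → Fluidigm TaqMan qRT-PCR; norm ACTB/GAPDH/POLR2A; bidirectional fit vs DMSO.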

TIMP1, TIMP1 (gene 7076) = assay: LTEA_HepaRG_TIMP1: Life Technologies and Expression Analysis (LTEA) Assay for TIMP1 using HepaRG (AID 2283534); conditions: mRNA level, 48 h; actives raise or lower the signal
Outline: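 Readout is TIMP1 mRNA level measured by qRT-PCR and normalized to three housekeeping genes. Human HepaRG cells were treated for 48 h in duplicate at eight concentrations up to 100 uM (0.5% DMSO); gain or loss fitted against DMSO.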

[9] = read-out: Tumor necrosis factor receptor 1 (TNFRSF1A), TNFRSF1A (gene 7132); assay: LTEA_HepaRG_TNFRSF1A: Life Technologies and Expression Analysis (LTEA) Assay for Tumor necrosis factor receptor 1 (TNFRSF1A) using HepaRG (AID 2283535); conditions: mRNA level, 48 h; actives raise or lower the signal
Outline: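 Read-out is TNFRSF1A transcript level by TaqMan qRT-PCR, normalized to three housekeeping genes, scored as gain or loss of signal versus 0.5% DMSO. Human HepaRG cells received test chemicals for 48 h at up to 100 uM (half-log series).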

[10] = read-out: Thyroid Hormone Responsive (THRSP), THRSP (gene 7069); assay: LTEA_HepaRG_THRSP: Life Technologies and Expression Analysis (LTEA) Assay for Thyroid Hormone Responsive (THRSP) using HepaRG (AID 2283536); conditions: mRNA level, 48 h; actives raise or lower the signal
Outline: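 Differentiated HepaRG cells treated 48 h in serum-free induction medium with 8 half-log concentrations up to 100 uM (0.5% DMSO), duplicates. THRSP mRNA by TaqMan qRT-PCR normalised to ACTB, GAPDH, POLR2A; bidirectional fit versus DMSO.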

[11] = read-out: UDP glucuronosyltransferase (UGT1A1), UGT1A1 (gene 54658); assay: LTEA_HepaRG_UGT1A1: Life Technologies and Expression Analysis (LTEA) Assay for UDP glucuronosyltransferase (UGT1A1) using HepaRG (AID 2283538); conditions: mRNA level, 48 h; actives raise or lower the signal
Outline: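 Readout is UGT1A1 transcript level by qRT-PCR, normalized to three housekeeping genes, after 48 h chemical treatment of HepaRG cells. Concentrations ran from 100 uM down in half-log steps with 0.5% DMSO, and gain or loss relative to DMSO was fitted.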

[12] = read-out: UDP glucuronosyltransferase (UGT1A6), UGT1A6 (gene 54578); assay: LTEA_HepaRG_UGT1A6: Life Technologies and Expression Analysis (LTEA) Assay for UDP glucuronosyltransferase (UGT1A6) using HepaRG (AID 2283539); conditions: mRNA level, 48 h; actives raise or lower the signal
Outline: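 HepaRG, 48 h post-plating switch to serum-free induction medium; chemical 48 h, 100 uM top, half-log x8, duplicate, 0.5% DMSO. Phenobarbital 1mM induction control. UGT1A6 mRNA by TaqMan qRT-PCR; gain/loss fit vs DMSO.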

[13] = read-out: X-box binding protein 1 (XBP1), XBP1 (gene 7494); assay: LTEA_HepaRG_XBP1: Life Technologies and Expression Analysis (LTEA) Assay for X-box binding protein 1 (XBP1) using HepaRG (AID 2283540); conditions: mRNA level, 48 h; actives raise or lower the signal
Outline: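 Transcript levels of XBP1, measured by qRT-PCR and normalised to three housekeeping genes, were fitted bidirectionally relative to 0.5% DMSO controls. Human HepaRG cells received eight-point half-log dilutions from 100 uM for 48 h.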

[14] = LTEA_HepaRG_LDH_cytotoxicity: Cytotoxicity Assessment in the Life Technologies and Expression Analysis (LTEA) Assay (AID 2283563; active = hit-call score of the fitted dose curve at least 0.9, where 1 is the maximum;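 as to AC50: LDH activity released into spent culture medium as a marker of cell death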)
Outline: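 Cells were thawed and plated for 48 h. Medium was then replaced with serum-free induction medium. Chemicals (8 half-log points, maximum 100 uM, 0.5% DMSO) were added in duplicate for 48 h, after which spent medium was assayed for LDH.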

[15] = target: Cellular tumor antigen p53 (Homo sapiens) (UniProt P04637); assay: TOX21_p53_BLA_p2_ratio: Tox21 HCT-116 p53 Agonism Beta-lactamase Assay, Ratio, Phase 2 (AID 2283592; active = hit-call score of the fitted dose curve at least 0.9, where 1 is the maximum)
Cellular tumor antigen p53 (Homo sapiens), sequence (P04637 whole entry, looked up): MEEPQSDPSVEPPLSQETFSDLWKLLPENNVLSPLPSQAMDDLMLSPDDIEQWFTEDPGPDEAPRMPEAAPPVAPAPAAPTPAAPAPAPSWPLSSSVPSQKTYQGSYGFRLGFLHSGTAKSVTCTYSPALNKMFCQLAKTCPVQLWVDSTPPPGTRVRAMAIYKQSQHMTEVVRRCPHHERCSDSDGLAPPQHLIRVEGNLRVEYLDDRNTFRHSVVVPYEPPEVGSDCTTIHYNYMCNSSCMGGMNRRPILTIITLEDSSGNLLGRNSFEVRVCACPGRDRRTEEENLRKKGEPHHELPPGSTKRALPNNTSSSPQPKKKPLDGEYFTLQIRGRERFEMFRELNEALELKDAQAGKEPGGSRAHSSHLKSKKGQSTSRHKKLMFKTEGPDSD
Outline: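 HCT116 p53-bla; 4000 cells/well; 5 h pre-incubation; cpd in DMSO, 217-fold dilution; 16 h 37C/5% CO2; CCF4-AM 2 h RT; Ex 405, Em 460/530 ratio; DMSO = baseline; positive fitting direction.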

[16] = ATG_XTT_Cytotoxicity: Cytotoxicity Assessment in the Attagene TRANS-FACTORIAL HepG2 Assay (AID 2283584; active = hit-call score of the fitted dose curve at least 0.9, where 1 is the maximum)
Outline: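 Cells: human HepG2, transiently transfected with MRTU reporter constructs. Exposure 24 h. Readout: XTT, cell number. Baseline/neg ctrl DMSO; loss-of-signal scored.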

Measured: AC50

Signal transducer and activator of transcription 3 (Homo sapiens), sequence (P40763 whole entry, looked up): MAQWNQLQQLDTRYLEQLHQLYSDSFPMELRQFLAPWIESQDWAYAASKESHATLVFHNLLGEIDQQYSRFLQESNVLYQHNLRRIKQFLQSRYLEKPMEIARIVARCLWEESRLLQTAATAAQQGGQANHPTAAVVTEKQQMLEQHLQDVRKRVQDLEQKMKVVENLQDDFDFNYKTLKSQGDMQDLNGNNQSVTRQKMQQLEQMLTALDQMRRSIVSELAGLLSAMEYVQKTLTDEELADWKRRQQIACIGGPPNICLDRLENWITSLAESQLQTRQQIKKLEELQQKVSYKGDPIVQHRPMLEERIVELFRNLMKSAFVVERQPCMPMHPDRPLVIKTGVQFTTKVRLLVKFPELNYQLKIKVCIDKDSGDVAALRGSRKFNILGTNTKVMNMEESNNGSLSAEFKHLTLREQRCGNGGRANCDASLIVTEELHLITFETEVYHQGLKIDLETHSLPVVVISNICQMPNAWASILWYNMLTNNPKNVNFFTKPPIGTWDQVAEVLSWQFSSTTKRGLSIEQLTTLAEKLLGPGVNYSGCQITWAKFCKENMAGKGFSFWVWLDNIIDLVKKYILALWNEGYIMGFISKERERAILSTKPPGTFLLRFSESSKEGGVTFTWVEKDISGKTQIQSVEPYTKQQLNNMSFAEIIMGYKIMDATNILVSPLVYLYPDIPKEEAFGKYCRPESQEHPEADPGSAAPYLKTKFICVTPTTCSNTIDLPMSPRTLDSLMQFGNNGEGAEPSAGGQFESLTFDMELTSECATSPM
Nuclear factor erythroid 2-related factor 2 (Homo sapiens), sequence (Q16236 whole entry, looked up): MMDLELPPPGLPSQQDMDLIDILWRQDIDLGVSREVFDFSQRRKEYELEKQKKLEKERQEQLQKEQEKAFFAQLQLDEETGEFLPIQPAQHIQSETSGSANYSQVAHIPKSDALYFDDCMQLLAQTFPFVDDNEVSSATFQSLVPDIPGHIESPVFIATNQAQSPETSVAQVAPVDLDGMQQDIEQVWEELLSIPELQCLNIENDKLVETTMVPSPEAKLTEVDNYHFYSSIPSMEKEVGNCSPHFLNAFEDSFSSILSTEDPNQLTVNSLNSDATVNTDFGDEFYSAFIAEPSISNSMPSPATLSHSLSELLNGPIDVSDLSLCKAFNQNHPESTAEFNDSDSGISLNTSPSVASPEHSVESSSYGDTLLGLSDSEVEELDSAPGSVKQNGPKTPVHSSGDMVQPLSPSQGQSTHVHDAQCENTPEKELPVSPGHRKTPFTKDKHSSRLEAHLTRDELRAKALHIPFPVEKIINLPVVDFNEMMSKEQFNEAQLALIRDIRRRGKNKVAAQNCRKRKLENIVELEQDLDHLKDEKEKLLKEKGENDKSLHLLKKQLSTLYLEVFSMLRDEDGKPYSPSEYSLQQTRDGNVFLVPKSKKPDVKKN

O=C(Nc1ccccc1)Nc1cnns1
active: [1] 70 µM | [2] 62.4 µM | [5] 74.2 µM | [6] 50 µM | [10] 73.5 µM | [11] 87.2 µM | [12] 77.9 µM | [13] 50 µM | [14] 77.2 µM | [15] 64.1 µM
inactive: [3] | [4] | [7] | [8] | TIMP1, TIMP1 (gene 7076) | [9]

COc1nn(CSP(=S)(OC)OC)c(=O)s1
active: [11] 15.1 µM
inactive: [1] | [2] | [3] | [4] | [5] | [6] | [7] | [8] | TIMP1, TIMP1 (gene 7076) | [9] | [10] | [12] | [13] | [14] | [15]

COC(=O)c1ccccc1CS(=O)(=O)NC(=O)Nc1nc(OC)cc(OC)n1
inactive: [15]

CC1(c2ccc(Oc3ccccc3)cc2)OC(=O)N(Nc2ccccc2)C1=O (stereo not given)
inactive: [8] | TIMP1, TIMP1 (gene 7076) | [9] | [11] | [13]
active: [1] 13.5 µM | [2] 32.1 µM | [3] 23 µM | [4] 50.2 µM | [5] 30.6 µM | [6] 32.5 µM | [7] 8.82 µM | [10] 24.1 µM | [12] 50.2 µM | [14] 50.2 µM | [15] 16.9 µM

N#CN
inactive: [1] | [2] | [3] | [4] | [5] | [6] | [7] | [8] | TIMP1, TIMP1 (gene 7076) | [9] | [10] | [11] | [12] | [13] | [14]

C[C@H]1[C@H](c2ccc(Cl)cc2)SC(=O)N1C(=O)NC1CCCCC1
inactive: [2] | [4] | TIMP1, TIMP1 (gene 7076) | [9] | [13] | [14] | [15]
active: [1] 50 µM | [3] 73 µM | [5] 60.7 µM | [6] 93.4 µM | [7] 69.5 µM | [8] 50 µM | [10] 90.2 µM | [11] 88.6 µM | [12] 78.8 µM

CNC(=O)CSP(=S)(OC)OC
inactive: [1] | [2] | [3] | [4] | [5] | [6] | [7] | [8] | TIMP1, TIMP1 (gene 7076) | [9] | [10] | [11] | [12] | [13] | [14]

N#Cc1c(Cl)c(Cl)c(Cl)c(C#N)c1Cl
active: [1] 61.5 µM | [2] 75.6 µM | TIMP1, TIMP1 (gene 7076) 22.5 µM | [10] 13.2 µM | [13] 82.3 µM | [14] 50 µM | [15] 15.7 µM
inactive: [3] | [4] | [5] | [6] | [7] | [8] | [9] | [11] | [12] | [15]

CCC(C)(C)C(=O)OC1=C(c2ccc(Cl)cc2Cl)C(=O)OC12CCCCC2
inactive: [1] | [2] | [3] | [4] | [5] | [6] | [7] | [8] | TIMP1, TIMP1 (gene 7076) | [9] | [10] | [11] | [12] | [13] | [14] | [15]

CCOCN(C(=O)CCl)c1c(C)cccc1CC
inactive: [3] | [4] | [7] | [8] | TIMP1, TIMP1 (gene 7076) | [9] | [11] | [12] | [13] | [16] | [15]
active: [1] 81.1 µM | [2] 50 µM | [5] 81.3 µM | [6] 83.8 µM | [10] 9.92 µM | [14] 76 µM

COP(=S)(OC)Oc1ccc([N+](=O)[O-])cc1
inactive: [1] | [2] | [3] | [4] | [5] | [6] | [7] | [8] | TIMP1, TIMP1 (gene 7076) | [9] | [10] | [11] | [12] | [13] | [14] | [16] | [15]

CC(C)OC(=O)Nc1cccc(Cl)c1
active: [9] 50 µM
inactive: [1] | [2] | [3] | [4] | [5] | [6] | [7] | [8] | TIMP1, TIMP1 (gene 7076) | [10] | [11] | [12] | [13] | [14] | [15]

ClC1C(Cl)C(Cl)C(Cl)C(Cl)C1Cl (stereo not given)
inactive: [1] | [2] | [3] | [4] | [5] | [6] | [7] | [8] | TIMP1, TIMP1 (gene 7076) | [9] | [10] | [12] | [13] | [14] | [16] | [15]
active: [11] 780 nM and 3.95 µM
